Measured values from PubChem BioAssay AID431 (Sanford-Burnham Center for Chemical Genomics, 2006).
The whole screen tested about 63,000 compounds, of which about 1,100 (1.7%) were called active.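 How the source made its calls: active means compounds whose percent cytotoxicity in the single-dose primary screen, scaled between solvent and toxic-drug controls, exceeds 50; inactive means the rest.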 The sample as a whole holds a higher share of actives than the screen did. Entries with a potency or affinity are not part of this list.

Assay: viability loss of HPDE-C7K cells – cell-based, fluorescence, HTS, primary screen (AID 431);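 further: 0% = DMSO solvent wells and 100% = doxorubicin-treated wells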
Settings: HPDE-C7K KRASV12 cells, Alamar Blue viability, 48 h; at 10 µM; active compounds read high

Compound	cytotoxicity
CCOc1cc2c(C#N)c(N3CCOCC3)nc(N)c2c(N)n1	22.5% (inactive)
CC(=O)N1CCN(c2ccc(Nc3ncnc4c3oc3ccccc34)cc2)CC1	19.3% (inactive)
Cc1cnc(NC(=O)CSc2ncc(-c3ccccc3)n2Cc2ccco2)s1	-4.7% (inactive)
CSC1=C(C#N)C2(CCCC2)C(C#N)=C(N)N1	30.6% (inactive)
CN1CCN(c2ncnc3c2[nH]c2ccc(F)cc23)CC1	5.5% (inactive)
COc1ccc(OC)c(-n2cnc3cc(C(=O)O)ccc32)c1	-15.9% (inactive)
C=CCn1c(SCC(=O)Nc2cc3oc4ccccc4c3cc2OC)nnc1-c1cnccn1	50.9% (active)
CCOc1ccc(C(=O)Nc2cccc(-c3nc4cccnc4o3)c2)cc1Cl	56% (active)
CCOC(=O)C(NC(=O)c1ccccc1)=C1CCCCC1	-19.2% (inactive)
Cc1ccc(-c2csc3nc(C)n(-n4c(C)ccc4C)c(=O)c23)o1	10.3% (inactive)
COc1ccc(CCCc2nnc(SCC(=O)Nc3nccs3)n2C)cc1C	-0.1% (inactive)
O=C(CCc1ccccc1)Nc1ccc(N2CCOCC2)cc1	2.6% (inactive)
CC1(C(=O)O)CC(C)(C(=O)O)CC(C)(C(=O)O)C1 (configuration not stated)	-1.4% (inactive)
CCCOC(=O)c1[nH]c2c(c1C)C(=O)CC(c1ccc(OC)c(OC)c1)C2 (configuration not stated)	-0.9% (inactive)
COc1ccccc1NC(=O)CN1CCN(CC(=O)Nc2ccc(F)cc2)CC1	11.3% (inactive)
CCCn1nc(CC(=O)O)c2ccccc2c1=O	0.6% (inactive)
COc1ccc(C(=O)N2CCc3cc(OC)c(OC)cc3C2)cc1OC	-3.5% (inactive)
O=C(NC1CCCCC1)C1CCN(S(=O)(=O)c2cccc3cccnc23)CC1	-12.2% (inactive)
COCc1cc(=O)[nH]c(Nc2nc(C)c3ccc(C)cc3n2)n1	2.4% (inactive)
CCN(CC)S(=O)(=O)c1ccc(NC(=O)Cn2cnc3ccccc3c2=O)cc1	-6.7% (inactive)
COc1cccc(C=Nc2cc(C)on2)c1O	7.3% (inactive)
O=C(NCC1CCCO1)c1cc2n(n1)C(C(F)(F)F)CC(c1ccc(Br)cc1)N2 (configuration not stated)	6.4% (inactive)
O=C(Nc1ccc2c(c1)OCO2)C(c1ccc(Cl)cc1)N1CCC2(CC1)OCCO2 (configuration not stated)	5.8% (inactive)
Cc1ccc(CNS(=O)(=O)c2ccc3oc(C(=O)O)c(C)c3c2)cc1	1.5% (inactive)
CNC(=O)C1CC(=O)N(Cc2ccc3c(c2)OCO3)C(=Nc2ccc(F)cc2)S1 (configuration not stated)	-2.3% (inactive)
O=C(C1CCN(S(=O)(=O)c2cccnc2)CC1)N1CCN(C2CCCC2)CC1	-8.1% (inactive)

Compound	cytotoxicity
CC(C)Oc1ccccc1C1CC(=O)Nc2cc3c(cc21)OCCO3 (configuration not stated)	45.7% (inactive)
CN1C(=O)NC(NC(=O)c2cccs2)(C(F)(F)F)C1=O (configuration not stated)	-12.1% (inactive)
CN1CCCN(C(c2ccccc2)c2ccc(Cl)cc2)CC1 (configuration not stated)	51% (active)
COc1ccc(-c2cc(C(=O)NCC(C)C)no2)cc1	-0.6% (inactive)
COc1ccc(C2N=C(Nc3ccc(C)cc3)Nc3nc(C)cc(=O)n32)cc1 (configuration not stated)	2.4% (inactive)
CCOC(=O)C1=C(SCC(=O)Nc2ccccc2)NC(=O)C(C#N)C12CCCCC2 (configuration not stated)	5.3% (inactive)
CN(C)C=Nc1ncc2c([nH]c3ccccc32)c1C#N	19.8% (inactive)
COc1ccc(-c2nc(N)nc(C)c2Oc2ccccc2Br)c(O)c1	92.6% (active)
COc1ccc(C(=O)Oc2ccc(C(C)=O)cc2)c(OC)c1	3.6% (inactive)
CCCCOc1ccccc1C1CC(=O)NC2=C1C(=O)CCC2 (configuration not stated)	60.3% (active)
CC(=O)N[C@H]1C[C@@H]1c1ccccc1	6.6% (inactive)
COc1ccc2c(c1)Cc1sc(NC(=O)c3cccs3)nc1-2	-6.8% (inactive)
Cc1nc(SCC(=O)N2CCCc3ccccc32)c2oc3ccccc3c2n1	-19.9% (inactive)
Nc1nncn1C(=O)c1cccs1	9.5% (inactive)
CCc1nnc(NC(=O)CSc2nnc(-c3ccccc3O)n2-c2ccc(C)cc2C)s1	61.3% (active)
O=C(COc1ccccc1)NCCSc1ccccc1	0% (inactive)
Cc1cc(-n2c(SCCC#N)nnc2-c2cccnc2)ccc1Cl	-9.6% (inactive)
c1ccc2nc3c(nc2c1)sc1nc2ccccc2n13	-4% (inactive)
CCCCCc1cc(O)c2c(C)cc(=O)oc2c1	39.2% (inactive)
CCCn1nnnc1SCC(=O)c1ccc(NC(C)=O)cc1	-3.8% (inactive)
CCCCOc1cc(C)nc(NCc2ccccc2)n1	-11.6% (inactive)
CCn1c(SCC(=O)Nc2ccc3c(c2)c2ccccc2n3CC)nnc1-c1ccco1	57.1% (active)
COc1ccccc1-n1cnc2cc(NC(C)=O)ccc21	-14.9% (inactive)
CCCn1c(SCC(=O)c2cc(OC)ccc2OC)nc2c1c(=O)n(C)c(=O)n2C	8.2% (inactive)
CCOc1ccc(C2=Nn3c(nnc3-c3ccc(OC)cc3)SC2)cc1	40.7% (inactive)
CC1Cn2c(nnc2-c2ccc(F)cc2)S1 (configuration not stated)	11.1% (inactive)

Compound	cytotoxicity
O=C(NC1CCCCC1)c1ccc(S(=O)(=O)NCc2ccco2)cc1	-0.5% (inactive)
Cc1csc(NC(=O)c2sc3nc(-c4cccs4)ccc3c2N)n1	72.2% (active)
CC1=Nn2c(nnc2-c2n[nH]c3c2CCC3)SC1	-0.7% (inactive)
CCOc1ccc(C(=O)N2CCc3cc(OC)c(OC)cc3C2)cc1OCC	45.5% (inactive)
CCCN(C#N)c1nc(NCC)nc(NC(C)C)n1	-9.4% (inactive)
Cc1cc(C)n(S(=O)(=O)Cc2ccccc2)n1	-3.7% (inactive)
CC(NC(=O)CSc1ncccn1)c1ccccc1 (configuration not stated)	1.8% (inactive)
CCOC(=O)c1[nH]c2ccc(OC)cc2c1NC(=O)C(C)N1CCSCC1 (configuration not stated)	31.2% (inactive)
CCNc1nc(NC(C)C)nc(N(C#N)Cc2ccccc2)n1	3% (inactive)
O=C1CC(N2CCN(c3nc4ccccc4s3)CC2)C(=O)N1Cc1cccs1 (configuration not stated)	5.6% (inactive)
Fc1cccc(Cl)c1CSc1nnnn1-c1ccc2c(c1)OCO2	51.7% (active)
COc1ccc(C2C(C(=O)NCC3CCCO3)CCC(=O)N2c2ccc3c(c2)OCO3)cc1 (configuration not stated)	-18.6% (inactive)
COc1ccccc1C1C2CCCCC2(O)CCN1CC(=O)Nc1ccccc1 (configuration not stated)	-7.4% (inactive)
CC(=O)Oc1ccc2cc(-c3nc4ccccc4n3C)c(=O)oc2c1	-1.4% (inactive)
Cn1c(N)c(C(=O)CSc2nc3ccccc3n2-c2ccccc2)c(=O)n(C)c1=O	103% (active)
Oc1c(CN2CCOCC2)cc(COCc2ccccc2)c2cccnc12	30.7% (inactive)
COC(=O)c1c(NC(=O)c2ccc(Br)s2)sc2c1CCC2	64.4% (active)
COc1ccccc1N1CCN(C(=O)C2CCN(S(=O)(=O)c3ccc(Cl)cc3)CC2)CC1	-11.9% (inactive)
CC(O)c1ccc2c(c1)OCCOCCN(C)CCOCCO2 (configuration not stated)	-3.4% (inactive)
COc1ccc(Oc2c(C)oc3cc(OC(=O)N4CCOCC4)ccc3c2=O)cc1	-5% (inactive)
CCCCn1c(SCC(=O)Nc2cc(C)on2)nc2ccccc2c1=O	-8.1% (inactive)
COc1ccc(NC(=O)CN2CCN(S(=O)(=O)c3ccc(C(C)C)cc3)CC2)cc1OC	-1.5% (inactive)
Cc1ccc(-n2nc(C)c3c(-c4cccs4)c(C#N)c(N)nc32)cc1	4% (inactive)
CS(=O)(=O)c1ccc2nc(NC(=O)c3cccs3)sc2c1	3% (inactive)
CCOC(=O)c1c(-c2cccs2)csc1NC(=O)CN1CC(C)OC(C)C1 (configuration not stated)	60.6% (active)
CC(=O)c1c(C)[nH]c(C(=O)OCC(=O)Nc2cc(C(F)(F)F)ccc2N2CCOCC2)c1C	14.5% (inactive)

Compound	cytotoxicity
CCOC(=O)c1cc(C)n(CCc2ccccc2)c1C	0.4% (inactive)
O=C1c2cccnc2C(O)N1Cc1cccs1 (configuration not stated)	-24.1% (inactive)
CCN1CCN(c2ncc(C(=O)Nc3ccccc3C(=O)OC)c3ccccc23)CC1	40.3% (inactive)
Clc1ccccc1CNc1ncnc2nc[nH]c12	-10.1% (inactive)
CCOC(=O)CSC1=C(C#N)C(c2ccco2)C(C(=O)Nc2cccc(C(F)(F)F)c2)=C(C)N1 (configuration not stated)	28.1% (inactive)
O=C(O)C1CCCCC1C(=O)Nc1ccc(Cl)cc1Cl (configuration not stated)	-0.5% (inactive)
Cc1sc(NC(=O)CSc2nnnn2C2CCCC2)c(C#N)c1C	-6.4% (inactive)
COC(=O)c1ccc(C2/C(=C(\O)c3ccc(OC)c(C)c3)C(=O)C(=O)N2c2cc(C)on2)cc1 (configuration not stated)	13.9% (inactive)
c1ccc(N2CCN(c3nnc(Cc4cccnc4)c4ccccc34)CC2)nc1	8.4% (inactive)
CC(C)NC(=O)CN1CCN(c2ncccn2)CC1	-7.7% (inactive)
COc1cccc(C2/C(=C(/O)c3cnn(-c4ccccc4)c3C)C(=O)C(=O)N2CCN(C)C)c1OC (configuration not stated)	11.3% (inactive)
Cc1cccc(Cn2cnc3c(nnn3Cc3ccc(Cl)cc3)c2=O)c1	-2.1% (inactive)
COCCOC(=O)C1=C(C)NC(SCC(=O)NC(C)(C)C)=C(C#N)C1c1ccco1 (configuration not stated)	2.3% (inactive)
O=S1(=O)CC(O)C(N2CCC(c3ccccc3)CC2)C1 (configuration not stated)	-1.5% (inactive)
CC(Oc1ccc(Cl)cc1Cl)c1nc(-c2ccccn2)no1 (configuration not stated)	23.6% (inactive)
O=C(Nc1ccc(N2CCOCC2)c(Cl)c1)c1c(F)c(F)c(F)c(F)c1F	64.4% (active)
c1ccc(-c2csc(Nc3cccnc3)n2)nc1	4.5% (inactive)
CCOC(=O)c1sc(NC(=O)c2ccco2)nc1C	5.9% (inactive)
CCOC(=O)c1ccccc1NC(=O)COC	-2.8% (inactive)
CCC(=O)Nc1ccc(C(=O)n2nc(C)cc2C)cc1	10.7% (inactive)
C=CCn1c(=O)c(C#N)cc2c(=O)n3ccccc3nc21	4.5% (inactive)
CCOC(=O)C1=C(N)n2c(s/c(=C\c3ccco3)c2=O)=C(C(=O)OC(C)C)C1c1ccco1 (configuration not stated)	0.1% (inactive)
O=C(Nc1nnc(-c2ccccc2Cl)o1)c1ccc(S(=O)(=O)N2CCCCCC2)cc1	43.8% (inactive)
CCOC(=O)Cc1c(C)c2ccc(N(CC)CC)cc2oc1=O	-21.9% (inactive)
